Among the data in PubChem BioAssay AID1159606 (Sanford-Burnham Center for Chemical Genomics, 2016) are inhibition values, retold here.

In all, about 360,000 compounds went through this assay and about 7,300 (2%) were called active. The full list was thinned out, with actives kept by preference. Unmarked numbers belong to inactive results. No stated cut-off is given here; in the data, active means inhibition above about 50%; inactive means the rest.

A short description of the assay: blockers of TWEAK-induced Fn14 reporter activity – luciferase reporter cells, uHTS, primary screen (AID 1159606). The following applies: TWEAK-stimulated Fn14 reporter cells, luciferase luminescence, 8 h; at 10 µM; hits give high values. Background: In a reporter assay the amount or activity of a reporter protein is the signal.
For the compound `O=S1(=O)CCOC[C@H](CC2CCCCC2)N1Cc1ccc(F)cc1`, the inhibition – broadly, the change of the read-out against control, counted positive when it falls – was 3.84%.

Consider `O=C(NCc1ccc2c(c1)OCO2)c1cc([N+](=O)[O-])ccc1N1CCOCC1`, for which the inhibition was 9.16%.

Consider `Cc1ccc(-n2c(-c3ccc(Cl)cc3)n[nH]c2=S)cc1`, for which the inhibition was 104% (active).

As to `COc1ccc(C)cc1NC(=O)NCCCCc1ccccc1`, the inhibition is -2.36%.

With `CC(=O)OCCN(CCCn1c(-c2ccncc2)nc2ccccc21)c1nc(-c2ccc(C)cc2)cs1`, the inhibition is 4.36%.

With `CCCCCCCCCCOC(=O)Cn1c(COc2ccc(C)cc2)[n+](C)c2ccccc21`, the inhibition is 76.3% (active).

As to `COc1ccc(-c2cc(C(=O)N(C)Cc3ccc(OC)c(OC)c3OC)c3ccccc3n2)cc1OC`, the inhibition was 19.7%.

In the case of `COc1ccc(NC(=O)CC2C(=O)NC3CCCCC3N2C(=O)c2ccc(F)cc2)cc1` (configuration not stated), the inhibition is 3.34%.

Take `Fc1ccc(-c2ccc(CNCc3ccccn3)o2)cc1Cl`: the inhibition is -29.9%.

For `C=C1C(=O)OC2C1CCC(C)=CCCC1(C)OC21` (configuration not stated), the inhibition was 81.5% (active).

For the compound `CC(C)NC(=O)Nc1cccc2c1O[C@@H](CN(C)S(=O)(=O)c1ccc(F)cc1)[C@@H](C)CN([C@H](C)CO)C2=O`, the inhibition is 3.62%.

Turning to `O=C(CN1C(=O)/C(=C/c2ccccc2F)Sc2ccccc21)NCc1cccnc1`, the inhibition was 52.7% (active).

Turning to `Cc1ccc(NC(=O)CC2S/C(=N/N=C3\CCCc4ccccc43)NC2=O)cc1` (configuration not stated), the inhibition was 11.1%.

Consider `Cc1nn(-c2ccccc2)c(C)c1NC(=O)COC(=O)c1cc(Cl)ccc1O`, for which the inhibition is 1.71%.

For the compound `C/C(=N/NC(=S)Nc1ccccc1)c1ccc2c(c1)OCO2`, the inhibition is -46.3%.

Regarding `CC1CCCN(c2ccc(C(=O)NCCc3ccccc3)cn2)C1` (configuration not stated), the inhibition was 6.92%.

In the case of `COc1cccc(/C=C/c2ccc3ccccc3n2)c1OC(C)=O`, the inhibition is 86.8% (active).

For `COc1ccc(/C=N/Nc2ccccc2C(=O)O)cc1`, the inhibition was 57% (active).

With `CC(=O)c1c(C)[nH]c(C(=O)OCC(=O)Nc2sc3c(c2C#N)CCCC3)c1C`, the inhibition was 64.3% (active).

`COc1cc2c(C(=O)O)c(C)n(C)c2c2ccccc12`: the inhibition was 14%.

`Cc1cc(C(=O)N2CCN(c3ccccn3)CC2)c(C)o1`: the inhibition was -12.8%.

On to `O=C(Nc1ccccc1C(=O)N1CCOCC1)c1ccc(Cl)cc1`, for which the inhibition is -5.43%.

Take `O=C(CNC(=O)c1cccnc1)N/N=C/c1cc(Br)c(O)c(Br)c1`: the inhibition was -15.2%.

In the case of `CC1=CC=CC2=N/C(=N\S(=O)(=O)c3ccc(F)cc3F)c3ccccc3CN12`, the inhibition was -4.26%.

On to `Cc1ccccc1-c1csc(C(O)c2cccc(Cl)c2)n1` (configuration not stated), for which the inhibition is -4.88%.

For the compound `COc1cccc(/C=C(/CC(=O)Nc2ccc(N3CCOCC3)cc2)c2nc3ccccc3s2)c1`, the inhibition is 62.8% (active).

On to `COc1ccc(-n2ncc3c(SCC(=O)NNC(C)=O)ncnc32)cc1`, for which the inhibition is 14.6%.

As for `CC(=O)N1c2ccc(S(=O)(=O)N3CCC(C(=O)N4CCN(c5ccccc5)CC4)CC3)cc2CC1C` (configuration not stated), the inhibition is -8.65%.

Take `Cc1ccc2occ(/C=N/NC(=O)c3ccccc3C)c(=O)c2c1`: the inhibition is 70.5% (active).

In the case of `COc1ccc(NC(=O)CCNC(=O)Cn2cnc3sc4c(c3c2=O)CCCC4)cc1OC`, the inhibition was -3.89%.

As to `CC(=O)c1c(C)n([O-])c2ccccc2[n+]1=O`, the inhibition is -13.5%.

For the compound `COC(=O)c1ccc(OC(=O)c2nn(C)cc2Cl)c(OC)c1`, the inhibition is -9.75%.

In the case of `COc1ccc2c(c1)c(=Cc1ccc(N(C)C)cc1)c1cc(-c3ccccc3)[n+](C)n12`, the inhibition is 100% (active).

As to `S=C(NCc1ccco1)Nc1ccc2c(c1)OCCO2`, the inhibition is 2.21%.

Turning to `CCn1c(SCC(=O)Nc2nc(C)cs2)nnc1C(C)NC(=O)c1ccccc1` (configuration not stated), the inhibition is -0.58%.

As to `Cc1ccc(S(=O)(=O)N2CCC(=O)N([C@H](COCc3ccccc3)C(C)C)CC2)cc1`, the inhibition was -20.6%.

In the case of `O=C(Nc1ccccn1)C1CCN(S(=O)(=O)c2ccccc2)CC1`, the inhibition was -18.5%.

With `CCOc1ccc(C(=O)Nc2ccc(CN3CCOCC3)cc2)cc1Cl`, the inhibition was -17.1%.

For the compound `CCCCN(C)CCNC(=O)C1CCCN(S(=O)(=O)c2cccc3nsnc23)C1` (configuration not stated), the inhibition was -0.5%.

Turning to `COc1ccc(NC(=S)SC)cc1OC`, the inhibition was 68.3% (active).

On to `CC1CC(C)CN(S(=O)(=O)c2ccc(C(=O)NN3CCOCC3)cc2)C1` (configuration not stated), for which the inhibition is 15.8%.

For the compound `O=C(OCC(=O)N1CCCC1)c1ccco1`, the inhibition was 70.7% (active).

On to `CCOc1cc(/C=N/NC(=O)c2ccncc2)cc(Br)c1O`, for which the inhibition was -8.09%.

For `Cc1ccc(C2=NN(C(=O)CSc3nc(N)cc(N)n3)C(c3ccco3)C2)cc1` (configuration not stated), the inhibition was 9.43%.

For the compound `Cc1cc(-c2n[nH]c(=S)n2/N=C/C(Br)=C/c2ccccc2)n[nH]1`, the inhibition was 95% (active).

In the case of `CCCCOCCCNC(=O)C[C@@H]1C[C@@]2(C(=O)OC)CCCCC=C2N(CCC2=CCCCC2)C1=O`, the inhibition was 11%.

In the case of `Cc1nn(Cc2ccc(Cl)c(Cl)c2)c(C)c1NC(=O)c1cc(C2CC2)on1`, the inhibition is -9.69%.

For `Cc1noc(C)c1COC(=O)Cn1c(C)nc2ccccc21`, the inhibition was -13%.

As to `CNC(=S)N/N=C/c1ccc(N2CCOCC2)s1`, the inhibition is 7.48%.

`CN(Cc1ccccc1)C(=O)[C@@H]1CCCN1C(=O)[C@@H]1CCCN1C(=O)c1c(F)cccc1F`: the inhibition was 12.3%.

Turning to `O=C1CSC(=S)N1c1ccc(O)cc1`, the inhibition was 75.1% (active).

Take `Cc1ccc(F)cc1S(=O)(=O)Nc1cccc(C(=O)N2CCCC(C(N)=O)C2)c1` (configuration not stated): the inhibition is -7.05%.

For the compound `Cc1ccc(CNC(=O)c2ccc3c(c2)S(=O)(=O)c2ccccc2C3=O)cc1`, the inhibition is -18%.

Turning to `COCCCNc1nc2ccccc2nc1NS(=O)(=O)c1ccc(F)cc1`, the inhibition is 19.1%.

With `O=C(CC1SC(N2CCCC2)=NC1=O)Nc1ccc(C(=O)NCCc2ccc(F)cc2)cc1` (configuration not stated), the inhibition was -8.62%.

In the case of `Cc1onc(-c2ccccc2)c1-c1nnc(COC(=O)c2ccc(N(C)C)cc2)o1`, the inhibition is 54.4% (active).

As for `FC(F)(F)Oc1ccccc1C(c1nnnn1C1CCCCC1)N1CCN(C/C=C/c2ccccc2)CC1` (configuration not stated), the inhibition is 24.4%.

Consider `CN1OC[C@@H]2CN(S(=O)(=O)c3cccc(C(F)(F)F)c3)[C@H](c3ccc(-c4cc5ccccc5o4)cc3)C[C@@H]21`, for which the inhibition is 62.2% (active).

Turning to `COc1ccc(C2CC(=O)C=C(NCC3CCCO3)C2)cc1` (configuration not stated), the inhibition was -25.7%.

As to `CCCC(C)C(=O)Nc1ccc(NC(C)=O)cc1` (configuration not stated), the inhibition was -11.6%.

As to `COC(c1ccccc1)(c1ccccc1)C(Oc1nc(C)cc(C)n1)C(=O)O` (configuration not stated), the inhibition was 1.41%.

For the compound `CC(C)(C)C(=O)c1c(N)[nH]c(C(=O)c2ccccc2)c1-c1ccc(F)cc1`, the inhibition was -3.63%.

As for `COC(=O)[C@]12CCCCC=C1N(Cc1cccc3ccccc13)C(=O)[C@H](CC(=O)N1CCOCC1)C2`, the inhibition is -1.32%.

With `Cn1cc(C2OC(=O)c3ccccc32)c2ccccc21` (configuration not stated), the inhibition is 38.7%.

Turning to `C[C@H]([C@@H](O)[C@@H](O)[C@@H](C)C(C)(C)C)[C@H]1CC[C@H]2C3CC[C@H]4C[C@H](OS(=O)(=O)O)[C@@H](OS(=O)(=O)O)C[C@]4(C)[C@H]3CC[C@]12C` (some centres not stated), the inhibition is 3.39%.

On to `COc1cc(-c2n[nH]c(=S)n2Cc2ccccc2)cc(OC)c1OC`, for which the inhibition was -2.96%.

On to `COc1ccc(S(=O)(=O)N2CCCCC2)cc1NC(=O)c1cc([N+](=O)[O-])ccc1N1CCOCC1`, for which the inhibition is 0.95%.

With `COc1ccc(NC(=O)CCCC(=O)c2ccccc2)cc1`, the inhibition was -22.6%.

Turning to `COC(=O)CC1=NN(c2ccccc2)C(=O)C1`, the inhibition was -14.8%.

Regarding `COc1cc(N2C(=O)CC3(CCCC3)CC2=O)cc(OC)c1OC`, the inhibition was 15.3%.

As to `CC(=O)Nc1ccc(NS(=O)(=O)c2ccc3c(c2)NC(=O)CC(=O)N3)cc1`, the inhibition is 10.3%.

With `Cc1cc(NC(=O)CSc2nnnn2-c2ccc(F)cc2)no1`, the inhibition is -11.5%.

Regarding `O=C(COC(=O)/C=C/c1ccc(Cl)cc1)NC1CCS(=O)(=O)C1` (configuration not stated), the inhibition was -27.7%.

Regarding `COC(=O)c1ccccc1SC1CC(=O)N(c2cccc(C)c2)C1=O` (configuration not stated), the inhibition is -5.63%.

`Cc1ccc(Cc2c(-c3ccc(Cl)cc3)nc3c4ccccc4ccn23)cc1`: the inhibition is 22%.

Turning to `COc1ccc(N2C(=O)C(O)C2c2ccc(C)cc2)cc1` (configuration not stated), the inhibition was 6.39%.

Take `O=C(CSc1nc2ccccc2c(=O)n1Cc1ccc(F)cc1)NCC1CCCO1` (configuration not stated): the inhibition is -1.57%.

As to `Cc1cc(Br)cn2c(Cc3ccccc3C(F)(F)F)c(-c3ccc(Cl)cc3)nc12`, the inhibition was 26.9%.

As for `CCOc1cc(/C=N/NC(=O)OC)ccc1OCCSc1ccc(Cl)cc1`, the inhibition was 10.4%.

As for `N#CCC(=O)Nc1ccc(C(=O)OCC(=O)Nc2sc3c(c2C#N)CCCC3)cc1`, the inhibition is -31.7%.

Turning to `CC(CC(=O)O)C(=O)c1ccc(Cl)c([N+](=O)[O-])c1` (configuration not stated), the inhibition is 0.14%.

In the case of `O=S(=O)(NCCCCCCNS(=O)(=O)c1c(F)cccc1F)c1ccc2c(c1)OCCO2`, the inhibition was 16.7%.

In the case of `Cc1cccc(N=C2SC(C)CN2C(=O)CN2C(=O)NC3(CCCC3)C2=O)c1` (configuration not stated), the inhibition was 5.82%.

Turning to `Cc1ccc2nc(-c3ccc(Br)cc3)cn2c1`, the inhibition is 98.8% (active).

On to `CCN(CC(=O)NC1CCS(=O)(=O)C1)c1nc(-c2cccnc2)nc2ccccc12` (configuration not stated), for which the inhibition was 0.56%.

Regarding `O=C(Nc1cccc2ccccc12)c1[nH]c(-c2ccccc2)c2c1C(=O)N(C1CC1)C2=O`, the inhibition is -46.7%.

In the case of `C=CCn1c(SCC(=O)NC(=O)Cc2ccccc2)nc2ccccc2c1=O`, the inhibition was 14%.
